Assay results reported in PubChem BioAssay AID652053 (Broad Institute, 2013).
Hit rate of the full screen: of about 1,300 compounds, about 930 (72%) were called active.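 The calls were made as follows: active = fitted curve reaches 40% activation signal increase at or below the top valid tested concentration in every replicate test; inconclusive = replicate tests disagree in their calls; inactive = all replicate tests inactive, including effects opposite the expected signal rise.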 The set was probably picked from earlier hits. These entries were drawn from the full list. Entries with a potency or affinity are not part of this list.

Assay: miR-122 inhibitors in Huh7 reporter cells, dose response, cell-based, Huh7 psiCHECK-miR122, Renilla luciferase, cherry-pick (AID 652053)
Details: 48 h; series mostly up to 35 µM

outcome, inactive:
CC(C)C(=O)Nc1ccc2c(c1)C(=O)N(C)[C@@H]1CC[C@@H](CC(=O)NCc3cccc(F)c3)O[C@H]1CO2, CN1C(=O)c2cc(NC(=O)C3CC3)ccc2OC[C@H]2O[C@H](CC(=O)NCc3cccc(F)c3)CC[C@H]21, CC(C)C(=O)Nc1ccc2c(c1)C(=O)N(C)[C@@H]1CC[C@H](CC(=O)NCc3cccc(F)c3)O[C@@H]1CO2, Cc1ccc2c(CN3CCCc4ccccc43)cc(=O)oc2c1C, C[C@H](CO)N1C[C@H](C)[C@@H](CN(C)Cc2ccncc2)Oc2c(NC(=O)C3CCOCC3)cccc2C1=O, CNC[C@H]1Oc2c(NC(=O)C3CCOCC3)cccc2C(=O)N([C@H](C)CO)C[C@@H]1C, CCOC(=O)N1CCN(c2ncnc3c2oc2nc(C(C)C)c4c(c23)CCC4)CC1, CC(=O)Nc1ccc2nc(CN3CCC(CO)(CCc4ccccc4)CC3)ccc2c1, COc1ccc(N(Cc2ccccc2)S(=O)(=O)c2cccc(C(=O)NC3=NCCS3)c2)cc1, CCOC(=O)c1[nH]c(C)c(C(=O)Nc2ccccc2C)c1C, Cc1ccc(N2CC(C(=O)Nc3nccs3)CC2=O)cc1Cl (stereo unspecified), c1csc(CNc2ncnc3ccc(-c4ccc5c(c4)OCO5)cc23)c1, CCC(=O)N(C)C[C@@H]1[C@@H](c2ccc(C3=CCCC3)cc2)[C@H](CO)N1C(=O)CC, N#Cc1ccc(CSc2nnc(-c3cccnc3)o2)cc1, Cc1ccc(S(=O)(=O)NC(C)(C)CSc2nnc(Nc3ccccc3)s2)cc1, COCCOC(=O)c1c(C)oc2ccc(NS(=O)(=O)c3ccc(C)cc3)cc12, CCc1noc(C)c1C(=O)OCC(=O)c1ccc(NC(C)=O)cc1F, COc1ccccc1N1CCN(C(=O)CSc2nnc(NC(=O)C3CCC3)s2)CC1, O=C(c1ccccc1F)N1C[C@H]2[C@@H](c3ccccc31)[C@@H](CO)N2CC1CCCCC1, CCCNC(=O)N1C[C@H]2[C@@H](c3ccccc31)[C@@H](CO)N2Cc1ccc(F)cc1, COc1cc(OC)cc(C(=O)N[C@H](C(=O)Nc2nc3ccccc3[nH]2)C(C)C)c1, O=C1N=C(N2CCc3ccccc3C2)S/C1=C\c1cccc(O)c1, COc1ccc(C(=O)Nc2ccccc2C(=O)N/N=C/c2ccccc2OC)cc1, Cc1ncc([N+](=O)[O-])n1CC(=O)Nc1ccc2c(c1)OCO2, N/C(Cc1cccc2ccccc12)=N\OC(=O)c1ccc2c(c1)OCO2, CCc1ccc(-c2cc(C(=O)NCc3ccccn3)c3ccccc3n2)cc1
